Source: PubChem BioAssay
This is one part of a sample in which hits are shown more often than they occur.
PKM2 inh – PKM2 (human) enzyme inhibition | P14618 | purified PKM2, ATP generation, Kinase-Glo luminescence | Potency, µM (top dose mostly 57.5 µM), for inactives: at the highest dose activity change, negative = inhibition, actives largely listed as inhibitors | 0.058% of 260,000 active | AID 1634; note: potency is the fitted concentration of half-maximal effect; nearly all actives have a fitted effect of over 60% in size
Target sequence (P14618 whole entry, looked up): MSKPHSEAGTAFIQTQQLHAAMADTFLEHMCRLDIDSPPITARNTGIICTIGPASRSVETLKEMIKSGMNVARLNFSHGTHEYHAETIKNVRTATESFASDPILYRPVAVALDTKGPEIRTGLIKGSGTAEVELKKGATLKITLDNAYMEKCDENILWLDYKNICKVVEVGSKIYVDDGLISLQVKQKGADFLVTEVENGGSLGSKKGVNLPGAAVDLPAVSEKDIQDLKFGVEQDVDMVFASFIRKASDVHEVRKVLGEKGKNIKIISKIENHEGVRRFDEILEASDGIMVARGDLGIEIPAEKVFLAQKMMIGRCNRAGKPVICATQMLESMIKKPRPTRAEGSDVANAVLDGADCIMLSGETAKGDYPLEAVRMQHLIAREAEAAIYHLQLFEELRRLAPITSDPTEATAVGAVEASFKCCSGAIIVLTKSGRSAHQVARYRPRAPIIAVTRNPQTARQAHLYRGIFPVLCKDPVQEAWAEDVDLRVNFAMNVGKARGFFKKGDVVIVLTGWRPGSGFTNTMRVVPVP
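Enzyme run at intermediate activity with final 0.1 mM ADP, 0.5 mM PEP (50 mM imidazole pH7.2, 50 mM KCl, 7 mM MgCl2), incubated 1 h at r.t. ATP formed read by Kinase-Glo luminescence, normalized to no-enzyme (full inhibition) and uninhibited wells.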
PKM2 inh CRC – confirmation of human pyruvate kinase M2 inhibitors, concentration-response; purified hPK-M2, Kinase-Glo ATP luminescence, 1 h; 50% of 55 active; Potency, µM (highest dose often 57.5 µM), without a hit: top-dose activity change, negative = inhibition, most hits filed as inhibitors; AID 2263; shares compounds with PKM2 inh
FLuc counter – counter-screen for pyruvate kinase M2 inhibitors: firefly luciferase inhibition; shares compounds with PKM2 inh; Kinase-Glo firefly luciferase, luminescence, 8 min; Potency, µM (top dose mostly 57.5 µM), for the others: top-dose activity, negative = inhibition, usual class: inhibitors; 30% of 55 active
PKM2 LDH couple – blocks human pyruvate kinase M2 in LDH-coupled assay; shares compounds with PKM2 inh; purified hPK-M2, LDH-coupled NADH fluorescence kinetic; Potency, µM (top dose mostly 57.5 µM), for inactives: at the highest dose activity change, negative = inhibition, most hits filed as inhibitors; 55 tested, under 10 active
Numbers without * were called inactive; ? = inconclusive; · = no result given. Calls come from the whole dose curve; as a rule, active = well fitted curve in the direction sought with a large enough effect; inconclusive = small, poorly fitted or top-dose-only effect, or another doubt; inactive = no such curve, though single readings can be large; an effect the other way counts as inactive or inconclusive.

SMILES	PKM2 inh	others
O=S(=O)(c1ccc(F)cc1)N1CCN(Cc2ccccn2)CC1	32.3%
CC(=O)Nc1ccc(SCC(=O)N2CCN(S(=O)(=O)c3ccccc3)CC2)cc1	31.0%
O=c1oc2ccccc2c(Nc2ccccc2)c1[N+](=O)[O-]	2.5%
CCn1c(C)nc2cc(-c3nc4n(n3)Cc3ccccc3-4)ccc21	15.8µM*
Cc1cc(C)c2c(N)c(-c3nc4ccccc4[nH]3)sc2n1	54.7%
CCCCNS(=O)(=O)c1ccc2nc(SCC(=O)c3ccccc3OC)[nH]c2c1	32.0%
COc1ccc(Nc2c(-c3ccc(C)o3)nc3ccccn23)cc1	·	PKM2 inh CRC=11.3%;FLuc counter=5.0%;PKM2 LDH couple=10.4%
CC(=O)C1=C(S(=O)(=O)c2ccc(C)cc2)CS(=O)(=O)C1	30.1%
Cc1ccc(S(=O)(=O)N2CCCN(S(=O)(=O)c3ccc4ccccc4c3)CC2)cc1	90.7%
CC1(C)CC(Nc2ccc(Nc3ccccc3)cc2)CC(C)(C)N1	52.3%
CCOc1ccc(OCC(=O)Nc2nccs2)cc1	10µM*	PKM2 inh CRC=10.3µM*;FLuc counter=?;PKM2 LDH couple=-1.6%
O=S(=O)(NCCSc1ccccn1)c1ccc(Br)cc1	95.5%
COc1ccc(NC(=O)c2cc(S(=O)(=O)N3CCCCC3)c[nH]2)c(OC)c1	1.9%
Cc1cccc(OCc2nnc(SCC(=O)Nc3cccc(C(=O)N4CCOCC4)c3)n2C)c1	33.7%
Nc1nnc(COc2cccc(C(F)(F)F)c2)s1	41.8%
NS(=O)(=O)c1cc2c(cc1Cl)NC(C1C[C@H]3C=C[C@@H]1C3)NS2(=O)=O (stereo not given in full)	43.2%
Cc1ccc(NC2=C(CC(=O)O)C(c3ccccc3)N(c3ccc(C)cc3)C2=O)cc1 (stereo not given)	35.4%
CCCCCCCN1CCC(=O)N([C@H](CO)c2ccccc2)CC1	30.7%
O=C1C=CC(=O)N1CCCCCCN1C(=O)C=CC1=O	10µM*	PKM2 inh CRC=6.51µM*;FLuc counter=-0.8%;PKM2 LDH couple=-28.5%
COc1ccc(S(=O)(=O)N2CCN(C(=O)NCc3ccc(C)cc3)CC2)cc1	62.8%
Cc1cc(NC(=O)CSc2nc3c(cc2C#N)CCCC3)no1	22.7%
CN1CCc2nc(SCC(=O)Nc3ccc(F)cc3)c(C#N)cc2C1	57.3%
CC1C/C(=C/c2ccccn2)C(=O)/C(=C/c2ccccn2)C1 (stereo not given)	41.2%
CC(=O)N1CC(=O)N=C1SCC(=O)Nc1nc(C)c(-c2ccccc2)s1	97.1%
CC(=O)Oc1ccc(N(C(C)=O)S(=O)(=O)c2cccs2)c2ccccc12	34.9%
SMILES	PKM2 inh	others
O=C(/C=C/c1ccc(O)c(O)c1)OC1C(O)CC(OC(=O)/C=C/c2ccc(O)c(O)c2)(C(=O)O)CC1O (stereo not given)	35.7%
O=C(NC(=O)c1ccccc1)Nc1ccccn1	5.01µM*	PKM2 inh CRC=11.6µM*;FLuc counter=5.17µM*;PKM2 LDH couple=-2.1%
O=[N+]([O-])c1ccc(-n2nnnc2-c2ccccc2)cc1	30.6%
C=CCn1c(COc2ccccc2OC)nc2ccccc21	57.6%
CS(=O)(=O)N(CC(=O)N/N=C/c1cc2c(cc1Br)OCO2)c1ccccc1Br	42.2%
COc1ccc(C(=O)NCCN2C(=O)S/C(=C\c3cccnc3)C2=O)cc1[N+](=O)[O-]	96.9%
Cc1ccc(Cl)cc1NS(=O)(=O)c1ccc2oc(=O)ccc2c1	52.2%
COC(=O)c1ccc(NC(=O)c2cc[n+](Cc3ccccc3)cc2)cc1	-1.7%
O=C(Nc1ccccc1C(=O)N/N=C/c1ccncc1)c1ccccc1	14.1µM*
Cc1ccccc1Nc1c(-c2ccc(Cl)s2)nc2ccccn12	·	PKM2 inh CRC=4.9%;FLuc counter=0.2%;PKM2 LDH couple=?
COc1cc(C(=S)N2CCN(c3ccccc3Cl)CC2)cc(O)c1O	130.4%
O=C(O)c1cc(N2CCOCC2)nc2ccccc12	30.9%
CCN1/C(=C/c2ccc3cc(C)ccc3[n+]2CC)Sc2ccccc21	4.47µM*
Cc1ccnc(NC(=O)c2ccc3c(c2)OCO3)c1	12.6µM*	PKM2 inh CRC=16.3µM*;FLuc counter=13µM*;PKM2 LDH couple=-10.4%
COC(=O)c1ccc(CSc2nc3scc(-c4cccs4)c3c(=O)[nH]2)o1	49.1%
CC(C)c1ccc(CN2CC(C(=O)Nc3ccccc3)CC2=O)cc1 (stereo not given)	2.3%
Cc1ccc(-n2nnc(-c3nccn3C)n2)cc1	15.8µM*
O=C(Cn1nnc(-c2ccc3c(c2)OCO3)n1)NCc1ccccc1	84.9%
CC(C)C(C)NC(=O)COc1ccc(S(=O)(=O)N2CCOCC2)cc1Cl (stereo not given)	91.2%
Cc1nc(N/N=C/c2ccccn2)sc1C	7.94µM*	PKM2 inh CRC=9.19µM*;FLuc counter=5.17µM*;PKM2 LDH couple=-9.8%
C/C(=N\NC(=O)C1CCCN(S(=O)(=O)c2ccccc2)C1)c1ccccn1 (stereo not given)	1.9%
c1ccc2[nH]c(CSc3nnc(-c4ccncc4)o3)nc2c1	134.3%
Cc1ccc(N2C(=O)C3C4C=CC(CNC(=S)Nc5cccc(Cl)c5)(O4)C3C2=O)cc1 (stereo not given)	37.6%
O=C(NCc1ccc(/C=c2\sc3n(c2=O)CCN=3)o1)C(=O)Nc1ccccc1	61.3%
CC(=O)N1N=C(c2ccc(C)o2)CC1c1cccc(F)c1 (stereo not given)	33.9%
SMILES	PKM2 inh	others
Cc1ccc(CNC(=O)Cn2c(=O)oc3ccccc32)o1	38.0%
CC1CCN(CC(=O)Nc2ccc(S(=O)(=O)NC3CC3)cc2)CC1	36.4%
COc1cc(/C=C(\C#N)C(=O)Nc2ccc3c(c2)OCCO3)ccc1O	16.0%
Cc1c(C(=O)OCc2ccccc2)nnn1-c1nonc1N	36.3%
Cc1ccc(C)c(S(=O)(=O)N2CCN(C(=O)CSc3ccccc3F)CC2)c1	36.1%
Cc1cc(Br)ccc1OCCn1ccnc1	31.1%
O=C(Cn1nnc(-c2ccccc2Cl)n1)N1CCN(S(=O)(=O)c2ccc(Cl)cc2)CC1	122.3%
O=S(=O)(Nc1ccc(-n2cccc2)cc1)c1ccccc1	71.7%
CCOC(=O)/C=C/C(=O)OCC(=O)Nc1ccc([N+](=O)[O-])cc1	46.7%
CS(=O)(=O)N1CCN(c2ccc([N+](=O)[O-])c(NCc3cccnc3)c2)CC1	86.8%
O=C(NCc1cccs1)C1CCN(S(=O)(=O)c2ccccc2F)CC1	115.6%
COc1ccc(-n2c(=S)[nH]c3ncccc3c2=O)cc1	-0.3%
Cc1ccc(Nc2c(-c3ccsc3)nc3cccc(C)n23)cc1	·	PKM2 inh CRC=4.2%;FLuc counter=-3.9%;PKM2 LDH couple=?
CCOc1cc(/C=N/Nc2nc(-c3cccs3)c(NC(C)=O)s2)ccc1O	52.8%
Cc1[nH]c(=S)sc1Cc1ccc(F)cc1	37.7%
CC1CCN(c2ccc(C(=O)NCc3cccs3)cn2)CC1	36.7%
COC(=O)C1=CN(CC2CCCO2)C=C(C(=O)OC)C1c1cc(OC)c(OC)c(OC)c1 (stereo not given)	31.3%
